# Reference: PubChem BioAssay
# Calls of active or inactive are those of the source. Unless noted, the rule behind the calls is not given here.
# Experiments:
# [1] = tested on: Wnt5a (protein binding on small-molecule microarray); test: Wnt5a binders on small-molecule microarray, primary screen, biophysical, 635/667 nm fluorescence (AID 1142); settings: 635 nm fluorescence, higher = more signal;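 note: fluorescence read at 667 nm with signal to noise per printed feature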
# [2] = cell viability in Huh7 cells, primary screen, cytotoxicity control for HCV replication inhibitor project, CellTiter-Glo luminescence, basal, 48 h (AID 1143); settings: Huh7 HCV replicon, higher = more signal, called active from +8 up or from −8 down;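 note: Huh7 hepatoma cells carrying a hepatitis C replication reporter with no stimulus; test concentration not given here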
# [3] = P. aeruginosa biofilm formation inhibitors, primary screen, PAO1 strain, BacTiter-Glo luminescence, LB-PBS (AID 1144); settings: 12 h, higher = more signal
# [4] = CREB reporter modulators without forskolin, primary screen, cell-based, PC12, CRE-LacZ reporter, unstimulated (AID 1145); settings: no forskolin, luminescence, 4.5 h, higher = more signal, called active from +8 up or from −8 down
# [5] = CREB reporter modulators under forskolin, primary screen, cell-based, PC12, CRE-LacZ reporter, forskolin-stimulated (AID 1146); settings: luminescence, 4.5 h, higher = more signal, called active from +8 up or from −8 down;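 note: PC12 cells with 6xCRE LacZ reporter stimulated by forskolin 10 µM; beta-galactosidase reporter signal reflecting CREB driven transcription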
# [6] = target: Streptavidin (Streptomyces avidinii) (UniProt P22629); test: streptavidin binders on small-molecule microarray, primary screen, artefact control for SMM compound annotation, biophysical, 635/667 nm fluorescence (AID 1147); settings: streptavidin binding, higher = more signal;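 note: signal reflects streptavidin binding to arrayed compounds as a control protein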
# Streptavidin (Streptomyces avidinii), sequence (P22629 whole entry, looked up): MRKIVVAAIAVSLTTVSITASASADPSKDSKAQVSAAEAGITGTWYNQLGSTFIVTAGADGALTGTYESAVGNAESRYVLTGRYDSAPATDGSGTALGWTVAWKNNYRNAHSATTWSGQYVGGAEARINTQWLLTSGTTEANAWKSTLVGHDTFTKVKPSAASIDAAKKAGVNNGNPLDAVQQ
# [7] = small-molecule binders of probe aInhba, primary screen, biochemical, small-molecule microarray, 635/667 nm fluorescence (AID 1148); settings: higher = more signal;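 note: score merges 667nm spot fluorescence with signal-to-noise for antibody binding to printed compounds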
# [8] = target: Torsin-1A (Homo sapiens) (UniProt O14656); test: torsin A binders from cell lysate, primary screen, small-molecule microarray, wild-type, 635/667 nm (AID 1149); settings: COS7 hTOR1A-WT lysate, 635 nm fluorescence, higher = more signal
# Torsin-1A (Homo sapiens), sequence (O14656 whole entry, looked up): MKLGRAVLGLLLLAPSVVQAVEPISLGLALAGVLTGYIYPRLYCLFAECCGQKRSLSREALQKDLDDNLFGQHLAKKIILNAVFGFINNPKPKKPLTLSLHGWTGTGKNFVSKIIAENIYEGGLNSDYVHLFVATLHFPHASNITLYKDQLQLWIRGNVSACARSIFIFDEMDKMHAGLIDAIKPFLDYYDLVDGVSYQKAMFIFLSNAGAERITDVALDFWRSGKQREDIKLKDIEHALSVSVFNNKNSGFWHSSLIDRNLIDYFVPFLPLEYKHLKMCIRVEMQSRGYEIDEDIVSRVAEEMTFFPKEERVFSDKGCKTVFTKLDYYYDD
# [9] = target: Torsin-1A (Homo sapiens) (UniProt O14656); test: small-molecule binders of mutant TOR1A in lysate, primary screen, cell lysate, small-molecule microarray, COS7 lysate, 635/667 nm fluorescence (AID 1150); settings: COS7 hTOR1A mutant lysate, 635 nm fluorescence, higher = more signal;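 note: score pools 667 nm emission and signal to noise measuring lysate protein binding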
# [10] = tested on: Sonic hedgehog protein (Shh); test: small-molecule binders of Shh protein, primary screen, biochemical, small-molecule microarray, 635/667 nm fluorescence (AID 1151); settings: small-molecule microarray binding, 635 nm fluorescence; higher = more signal;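 note: Shh protein binding to compounds spotted on small-molecule microarray slides; score combines spot fluorescence intensity with signal-to-noise across triplicate slides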
# [11] = E. coli DRC41 culture turbidity changes, primary screen, E. coli filamentation inducer project, strain DRC41, OD650, 48 h (AID 1152);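 note: E. coli MC1000 strain DRC41 lacking acrAB efflux pump and sulA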; settings: E. coli DRC41 (acrAB sulA), higher = more signal, called active from +8 up or from −8 down
# [12] = small-molecule binders of probe aLefty1, primary screen, biochemical, small-molecule microarray, 635/667 nm fluorescence (AID 1153); settings: higher = more signal;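 note: score merges spot fluorescence with signal-to-noise ratio from the scanned slide images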
# [13] = PSAC antagonists in infected red cells, primary screen, cell-based, P. falciparum Indochina, OD700, 1 h (AID 1154); settings: P. falciparum Indochina infected RBC osmotic lysis, higher = more signal, called active from +8 up or from −8 down
# [14] = PSAC antagonists in infected red cells, primary screen, cell-based, P. falciparum Indochina, OD700, 2 h (AID 1155);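 note: lysis reports solute entry through the parasite surface anion channel PSAC; channel blockers reduce lysis of infected cells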; settings: P. falciparum Indochina infected erythrocytes, osmotic lysis OD700; higher = more signal, called active from +8 up or from −8 down
# [15] = osmotic lysis modulators in infected erythrocytes, primary screen, PSAC antagonist project, cell-based, P. falciparum Indochina, OD700, 3 h (AID 1156); settings: higher = more signal, called active from +8 up or from −8 down
# [16] = PSAC antagonists in infected red cells, primary screen, cell-based, P. falciparum Indochina, OD700, 18 h (AID 1157); settings: P. falciparum Indochina infected erythrocytes, osmotic lysis OD700, 18 h; higher = more signal, called active from +8 up or from −8 down
# [17] = modulators of S6 phosphorylation in cells, primary screen, cell-based, A549, cytoblot, luminescence, serum-stimulated (AID 1158); settings: A549 phospho-S6 cytoblot, 5 h, higher = more signal;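 note: serum-stimulated A549 lung adenocarcinoma cells; signal is phosphorylated S6 detected by cytoblot immunostaining with HRP secondary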
# [18] = target: NADPH oxidase 2 (Homo sapiens) (UniProt P04839); test: NOX2-dependent H2O2 signal modulators, primary screen, NOX inhibitor project, cell-based, HEK293-NOX2, PMA-stimulated, Amplex Red fluorescence (AID 1159); settings: 45 min, higher = more signal, called active from +8 up or from −8 down; note: test concentration not given here
# NADPH oxidase 2 (Homo sapiens), sequence (P04839 whole entry, looked up): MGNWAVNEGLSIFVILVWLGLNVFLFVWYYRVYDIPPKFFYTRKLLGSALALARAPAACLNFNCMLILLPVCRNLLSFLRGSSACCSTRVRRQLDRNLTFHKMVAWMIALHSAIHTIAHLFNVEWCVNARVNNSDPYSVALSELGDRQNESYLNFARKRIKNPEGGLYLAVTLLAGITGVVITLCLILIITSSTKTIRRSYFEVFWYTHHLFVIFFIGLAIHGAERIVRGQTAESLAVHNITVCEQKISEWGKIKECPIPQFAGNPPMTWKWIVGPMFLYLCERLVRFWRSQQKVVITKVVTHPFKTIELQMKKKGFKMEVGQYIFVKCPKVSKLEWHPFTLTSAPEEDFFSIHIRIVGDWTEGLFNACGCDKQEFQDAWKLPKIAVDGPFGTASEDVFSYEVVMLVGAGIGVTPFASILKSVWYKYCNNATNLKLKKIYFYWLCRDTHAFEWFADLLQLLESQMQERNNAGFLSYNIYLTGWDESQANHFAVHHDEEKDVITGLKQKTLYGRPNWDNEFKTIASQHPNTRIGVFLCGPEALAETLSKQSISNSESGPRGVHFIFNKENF
# [19] = target: NADPH oxidase 4 (Homo sapiens) (UniProt Q9NPH5); test: NOX4-dependent H2O2 signal modulators, primary screen, NOX inhibitor project, cell-based, HEK293-NOX4, tetracycline-induced, Amplex Red fluorescence (AID 1160); settings: 45 min, higher = more signal, called active from +8 up or from −8 down
# NADPH oxidase 4 (Homo sapiens), sequence (Q9NPH5 whole entry, looked up): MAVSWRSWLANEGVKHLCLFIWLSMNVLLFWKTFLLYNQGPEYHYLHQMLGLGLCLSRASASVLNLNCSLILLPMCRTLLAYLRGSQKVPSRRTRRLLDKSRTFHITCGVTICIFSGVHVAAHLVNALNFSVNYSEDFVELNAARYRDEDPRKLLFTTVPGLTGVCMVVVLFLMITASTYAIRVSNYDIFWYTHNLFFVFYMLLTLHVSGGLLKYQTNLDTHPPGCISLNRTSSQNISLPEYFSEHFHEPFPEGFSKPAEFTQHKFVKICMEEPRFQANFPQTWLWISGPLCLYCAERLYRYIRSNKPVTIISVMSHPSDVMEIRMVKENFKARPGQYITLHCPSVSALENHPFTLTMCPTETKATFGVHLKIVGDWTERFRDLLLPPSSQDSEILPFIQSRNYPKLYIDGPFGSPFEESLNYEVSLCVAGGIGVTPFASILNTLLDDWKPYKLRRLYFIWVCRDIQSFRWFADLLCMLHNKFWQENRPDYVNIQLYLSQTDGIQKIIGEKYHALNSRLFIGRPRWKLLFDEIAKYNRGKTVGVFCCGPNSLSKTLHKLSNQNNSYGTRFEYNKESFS
# [20] = target: NADPH oxidase 5 (Homo sapiens) (UniProt Q96PH1); test: NOX5-dependent H2O2 signal modulators, primary screen, NOX inhibitor project, cell-based, HEK293-NOX5, Amplex Red fluorescence (AID 1161); settings: HEK293-NOX5, ionomycin, 45 min, higher = more signal
# NADPH oxidase 5 (Homo sapiens), sequence (Q96PH1 whole entry, looked up): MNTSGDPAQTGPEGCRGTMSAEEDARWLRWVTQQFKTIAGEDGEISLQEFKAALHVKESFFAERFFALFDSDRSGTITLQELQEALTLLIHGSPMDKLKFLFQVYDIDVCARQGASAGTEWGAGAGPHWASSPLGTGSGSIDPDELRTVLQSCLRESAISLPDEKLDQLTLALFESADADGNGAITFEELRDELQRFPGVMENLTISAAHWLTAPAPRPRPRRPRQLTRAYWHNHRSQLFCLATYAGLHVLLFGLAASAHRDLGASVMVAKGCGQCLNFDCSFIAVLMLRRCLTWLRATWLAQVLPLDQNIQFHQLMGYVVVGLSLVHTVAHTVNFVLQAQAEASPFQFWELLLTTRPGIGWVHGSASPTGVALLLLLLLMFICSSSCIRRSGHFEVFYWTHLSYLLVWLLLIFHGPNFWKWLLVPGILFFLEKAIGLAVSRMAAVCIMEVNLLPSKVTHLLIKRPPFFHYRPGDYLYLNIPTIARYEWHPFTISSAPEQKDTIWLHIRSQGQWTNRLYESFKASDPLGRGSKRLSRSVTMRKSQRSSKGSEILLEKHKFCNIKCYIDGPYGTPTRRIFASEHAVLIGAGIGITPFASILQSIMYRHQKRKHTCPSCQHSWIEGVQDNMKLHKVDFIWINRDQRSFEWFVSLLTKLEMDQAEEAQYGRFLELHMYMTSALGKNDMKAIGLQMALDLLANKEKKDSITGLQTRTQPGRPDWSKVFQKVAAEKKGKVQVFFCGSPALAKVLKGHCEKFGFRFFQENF
SMILES,composite z-score [1],z-score [2],z-score [3],z-score [4],z-score [5],composite z-score [6],composite z-score [7],composite z-score [8],composite z-score [9],composite z-score [10],z-score [11],composite z-score [12],z-score [13],z-score [14],z-score [15],z-score [16],z-score [17],z-score [18],z-score [19],z-score [20]
COc1ccc(C(O)C2C=CC3C(=O)N(c4ccccc4)C(=O)C3N2Nc2ccc(C(C)C)cc2)cc1OCc1ccccc1 (stereo not given),0.409,-0.0843 (inactive),-2.09 (inactive),1.4 (inactive),-0.465 (inactive),1.89,0.341,0.385,0.554,0.55,-3.31 (inactive),0.129,2.07 (inactive),1.62 (inactive),-0.167 (inactive),1.47 (inactive),-0.951,0.506 (inactive),-2.55 (inactive),-1.22
COC(=O)[C@@]1(Cc2ccc(F)cc2)[C@H]2c3cc(C(=O)N(C)C)n(Cc4nc5ccccc5[nH]4)c3C[C@H]2CN1C(=O)c1ccccc1,0.507,-0.574 (inactive),0.528 (inactive),1.53 (inactive),0.678 (inactive),0.711,0.348,-0.806,0.484,-0.586,-0.827 (inactive),-0.0297,20.5 (active),3.05 (inactive),1.13 (inactive),0.91 (inactive),-0.377,-0.0764 (inactive),0.32 (inactive),-2.06
COC(=O)[C@@]1(Cc2ccccc2)[C@H]2c3cc(C(=O)N4CCCC4)n(Cc4nc5ccccc5[nH]4)c3C[C@H]2CN1C(=O)c1ccccc1,0.0972,-2.97 (inactive),-0.509 (inactive),0.773 (inactive),1.46 (inactive),1.51,0.427,0.746,1.24,-0.105,-1.31 (inactive),1.06,3.2 (inactive),0.541 (inactive),2.65 (inactive),0.959 (inactive),-0.25,0.311 (inactive),-0.142 (inactive),-3
C=C/C=C/[C@H]1C(=C)CN([C@@H](Cc2ccccc2)C(=O)OC)[C@@H]1[C@H](O)Cc1ccccc1,-0.224,-0.123 (inactive),0.0605 (inactive),5.75 (inactive),0.794 (inactive),-0.663,-0.0736,-1.74,-1.4,0.122,0.297 (inactive),-0.239,1.09 (inactive),0.804 (inactive),-0.207 (inactive),0.257 (inactive),-0.344,-0.66 (inactive),-0.432 (inactive),-0.723
CCC(CC)C(O)C1C=CC2C(=O)N(C)C(=O)C2N1Nc1ccccc1 (stereo not given),0.334,0.667 (inactive),-0.625 (inactive),0.822 (inactive),-0.214 (inactive),1.48,0.288,0.551,0.235,-0.09,-0.39 (inactive),0.173,1.11 (inactive),1.09 (inactive),0.0973 (inactive),0.951 (inactive),-0.835,-1.73 (inactive),-3.49 (inactive),-3.77
CN(C)CCCC[C@@H]1NC(=O)[C@H]2C[C@@H](C(=O)NCCCCCNC(=O)CS)[C@@H](c3cccc(OCCO)c3)N2C1=O,0.12,0.358 (inactive),-0.358 (inactive),-0.114 (inactive),0.547 (inactive),0.182,-0.128,0.537,0.749,1.72,-0.728 (inactive),-0.0601,2.9 (inactive),0.55 (inactive),-0.744 (inactive),0.203 (inactive),-0.534,1.76 (inactive),0.749 (inactive),1.13
NCCCCCNC(=O)[C@@H]1C[C@@H]2C(=O)N[C@@H](Cc3ccccc3)C(=O)N2[C@@H]1c1cccc(OCCO)c1,0.0984,0.213 (inactive),0.205 (inactive),0.415 (inactive),0.201 (inactive),0.44,-0.182,0.89,0.373,0.867,-0.389 (inactive),-0.101,3.51 (inactive),0.418 (inactive),1.18 (inactive),0.351 (inactive),-0.0201,2.11 (inactive),-0.729 (inactive),0.832
C=CCOC(=O)[C@@H]1[C@H]2C(=O)O[C@H](c3ccccc3)[C@H](c3ccccc3)N2[C@H](c2ccc(OCCOC(=O)[C@@H]3C[C@@H]4C(=O)N[C@@H](CCCC[N+](C)(C)C)C(=O)N4[C@@H]3c3cccc(OCCO)c3)cc2)[C@@]12C(=O)Nc1ccc(I)cc12,0.596,-2.13 (inactive),-1.22 (inactive),0.0084 (inactive),1.83 (inactive),0.337,-0.122,0.993,1.15,1.99,-0.537 (inactive),0.121,2.82 (inactive),2.58 (inactive),2.24 (inactive),1.01 (inactive),-1.5,2.31 (inactive),0.862 (inactive),1.3
